Test results reported in PubChem BioAssay AID1159580 (chemical genetic matrix, 2015).
“And” between values parts separate entries of the source, which are not always exact repeats. Equal values may be shown once. The whole screen tested about 5,500 compounds, of which about 2,000 (36%) were called active. Not shown: some 18% with an inconclusive outcome. No stated cut-off is given here; in the data, active means normalized growth mostly below about 0.91 (no sharp cut-off); inconclusive means no clear call, values can overlap the other calls; inactive means mostly above about 0.92. Some of the results follow.

Test: chemical genetic growth profiling, strain panel (AID 1159580);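 further: tested at 20 µM; growth read once vehicle control cultures reached saturation at 30 °C; 1 = growth at the plate median or of vehicle wells; lower values mean less growth of the strain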
Details: S. cerevisiae deletion strains, growth OD

Measured: normalized growth

CC(C)(Oc1ccc(CCNC(=O)c2ccc(Cl)cc2)cc1)C(=O)O
inactive: locus YAL013W, strain DEP1, hits give low values 1.02 | locus YAL021C, strain ccr4, hits give low values 0.982 | locus YAL026C, strain drs2, hits give low values 0.985 | locus YAL030W, strain snc1, hits give low values 0.996 | locus YBL061C, strain skt5, hits give low values 0.999 | locus YBR009C, strain hhf1, hits give low values 0.975 | locus YBR021W, strain FUR4, hits give low values 1.02 | locus YBR023C, strain chs3, hits give low values 0.986 | locus YBR171W, strain sec66, hits give low values 0.978 | locus YBR229C, strain ROT2, hits give low values 1.01 | locus YBR231C, strain swc5, hits give low values 1.01 | locus YBR279W, strain paf1, hits give low values 0.972 | locus YCL011C, strain gbp2, hits give low values 0.982 | locus YCL016C, strain dcc1, hits give low values 0.971 | locus YCL029C, strain bik1, hits give low values 1.02 | locus YCL069W, strain vba3, hits give low values 0.988 | locus YCR088W, strain abp1, hits give low values 0.985 | locus YDL005C, strain med2, hits give low values 0.984 | locus YDL035C, strain GPR1, hits give low values 1.04 | locus YDL040C, strain nat1, hits give low values 0.995 | locus YDL074C, strain BRE1, hits give low values 1.01 | locus YDL101C, strain DUN1, hits give low values 1.01 | locus YDL134C, strain PPH21, hits give low values 1.05 | locus YDL185W, strain tfp1, hits give low values 1.02 | locus YDL192W, strain arf1, hits give low values 1.01 | locus YDR001C, strain nth1, hits give low values 0.987 | locus YDR069C, strain doa4, hits give low values 0.968 | locus YDR101C, strain arx1, hits give low values 0.995 | locus YDR137W, strain rgp1, hits give low values 0.988 | locus YDR150W, strain NUM1, hits give low values 1.01 | locus YDR159W, strain sac3, hits give low values 0.939 | locus YDR162C, strain NBP2, hits give low values 1.03 | locus YDR195W, strain ref2 0.993 | locus YDR297W, strain sur2, hits give low values 0.998 | locus YDR318W, strain mcm21, hits give low values 1.02 | locus YDR334W, strain swr1, hits give low values 0.995 | locus YDR335W, strain msn5, hits give low values 0.977 | locus YDR388W, hits give low values 1.01 | locus YDR392W, strain spt3, hits give low values 0.882 | locus YDR502C, strain sam2, hits give low values 1.02 | locus YEL003W, strain gim4, hits give low values 1.01 | locus YEL037C, strain rad23, hits give low values 0.99 | locus YEL061C, strain CIN8 (second series), hits give low values 0.997 | locus YEL061C, strain CIN8, hits give low values 1.01 | locus YER015W, strain faa2, hits give low values 0.995 | locus YER016W, strain bim1, hits give low values 0.971 | locus YER110C, hits give low values 1 | locus YER111C, strain swi4, hits give low values 0.984 | locus YER155C, strain BEM2 (second series), hits give low values 0.975 | locus YER155C, strain BEM2, hits give low values 1.01 | locus YER167W, strain BCK2, hits give low values 1.01 | locus YFR010W, strain ubp6, hits give low values 1.01 | locus YGL078C, strain dbp3, hits give low values 1.02 | locus YGL086W, strain mad1, hits give low values 1.01 | locus YGL167C, strain pmr1, hits give low values 1 | locus YGL173C, strain kem1, hits give low values 1 | locus YGL227W, strain vid30, hits give low values 0.977 | locus YGL240W, strain doc1, hits give low values 0.984 | locus YGL248W, strain PDE1, hits give low values 1.01 | locus YGL253W, strain hxk2, hits give low values 0.994 | locus YGR078C, strain PAC10, hits give low values 1 | locus YGR135W, strain pre9, hits give low values 1.02 | locus YGR252W, strain gcn5, hits give low values 1.02 | locus YHR013C, strain ard1, hits give low values 0.963 | locus YHR027C, strain rpn1, hits give low values 0.986 | locus YHR030C, strain SLT2, hits give low values 1.02 and 0.997 | locus YHR079C, strain IRE1 (second series), hits give low values 1.02 | locus YHR079C, strain IRE1, hits give low values 0.995 | locus YHR094C, strain hxt1, hits give low values 1.01 | locus YHR129C, strain ARP1, hits give low values 1.01 | locus YHR142W, strain chs7, hits give low values 0.999 | locus YHR200W, strain rpn10, hits give low values 1.03 | locus YIL066C, strain RNR3, hits give low values 1.02 | locus YIL073C, strain SPO22, hits give low values 1.15 | locus YIL125W, strain kgd1, hits give low values 1.01 | locus YIR030C, strain dcg1, hits give low values 1.02 | locus YJL092W, strain hpr5, hits give low values 0.996 | locus YJL095W, strain BCK1 (second series), hits give low values 0.983 | locus YJL095W, strain BCK1, hits give low values 1 and 0.972 | locus YJL115W, strain asf1, hits give low values 0.978 | locus YJL129C, strain trk1, hits give low values 0.955 | locus YJL134W, strain LCB3, hits give low values 1.01 | locus YJL154C, strain vps35, hits give low values 0.98 | locus YJL164C, strain tpk1, hits give low values 0.986 | locus YJL166W, strain qcr8, hits give low values 0.992 | locus YJL168C, strain set2, hits give low values 1.01 | locus YJL187C, strain SWE1 (second series), hits give low values 1.01 | locus YJL187C, strain SWE1, hits give low values 0.996 | locus YJR043C, strain POL32, hits give low values 1.02 | locus YJR066W, strain TOR1, hits give low values 0.967
